Measured values reported in the supplement of paper PMC13094657.
± gives the standard deviation of the averaged measurements.

What follows are compounds tested on MDA-MB-231 (assay: kynurenine production, fold change vs DMSO IFNg/TNF control; higher = more kynurenine produced (less inhibition)). Settings: pre-treatment time: 18 h then 24 h IFNg/TNF.
In short: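 MDA-MB-231 cells were seeded in 96-well plates at 7 × 10^4/well and, 24 h later, pre-treated for 18 h with each natural product in 0.1% DMSO. They were then stimulated for 24 h at 37°C with IFNγ (1 U/ml) and TNF (6.25 ng/ml). Supernatants were treated with trichloroacetic acid and p-dimethylaminobenzaldehyde and read at 492 nm against 0–100 μM standards. Kynurenine production is expressed as fold change over cytokine-stimulated vehicle wells on the same plate and, in the first screening round, averaged across duplicate plates.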

Row | Compound | kynurenine production
1 | O=C(/C=C/c1ccc(O)c(O)c1)O[C@H]1[C@H](O[C@@H]2O[C@H](CO)[C@@H](O)[C@H](O)[C@H]2O)[C@@H](O)[C@H](OCCc2ccc(O)c(O)c2)O[C@@H]1CO [Plantamajoside] (compound dose: 10 uM) | 0.678 ± 0.24
2 | C/C1=C\CC/C(C)=C/C2C(CC/C(C)=C/CC1)C2(C)C (stereo unspecified) [Casbene] (compound dose: 10 uM) | 0.871 ± 0.056
3 | C[C@@H]1CC[C@]2(C(=O)O[C@@H]3O[C@H](CO)[C@@H](O)[C@H](O)[C@H]3O)CC[C@]3(C)C(=CC[C@@H]4[C@@]5(C)CC[C@H](O)[C@@](C)(CO)[C@@H]5CC[C@]43C)[C@@H]2[C@]1(C)O [Pedunculoside] (compound dose: 10 uM) | 1 ± 0.29
4 | CC(=O)OC1C2C(OC(=O)c3ccccc3)C(C)CC2(OC(C)=O)C(=O)C(C)=CC2C(CCC13CO3)C2(C)C (stereo unspecified) [Euphorbia factor L25] (compound dose: 10 uM) | 0.911 ± 0.07
5 | C=C1C[C@@]23CC[C@H]4[C@@](C)(CCC[C@@]4(C)C(=O)O)[C@@H]2CC[C@]1(O[C@@H]1O[C@@H](CO)[C@@H](O)[C@H](O)[C@@H]1O[C@@H]1O[C@@H](CO)[C@@H](O)[C@H](O)[C@@H]1O)C3 [Steviolbioside] (compound dose: 10 uM) | 1.05 ± 0.44
6 | C[C@H]1[C@H](OC(=O)CCC(=O)O)O[C@@H]2O[C@@]3(C)CC[C@H]4[C@H](C)CC[C@@H]1[C@@]24OO3 [Artesunate] (compound dose: 10 uM) | 0.421 ± 0.04
7 | C[C@H]1O[C@@H](O[C@H]2CC[C@@]3(C)[C@@H](CC[C@]4(C)[C@@H]3C=C[C@]35OC[C@@]6(CCC(C)(C)C[C@H]63)[C@@H](O)C[C@]54C)[C@]2(C)CO)[C@H](O)[C@@H](O[C@@H]2O[C@H](CO)[C@@H](O)[C@H](O)[C@H]2O)[C@H]1O [Saikosaponin A] (compound dose: 10 uM) | 0.824 ± 0.1
8 | COC(=O)C1=CO[C@@H](O[C@@H]2O[C@H](CO)[C@@H](O)[C@H](O)[C@H]2O)[C@H]2[C@@H]1[C@H](O)C[C@]2(C)O [Shanzhiside methyl ester] (compound dose: 10 uM) | 0.998 ± 0.16
9 | CC(C)=CC/C=C(/C)[C@H]1CC[C@@]2(C)[C@@H]1[C@@H](O)CC1[C@@]3(C)CCC(O[C@@H]4O[C@H](CO)[C@@H](O)[C@H](O)[C@H]4O)C(C)(C)C3CC[C@]12C (stereo partly specified) [Ginsenoside Rh3] (compound dose: 10 uM) | 0.858 ± 0.029
10 | CC(CCC(OC1OC(CO)C(O)C(O)C1OC1OC(CO)C(O)C(O)C1O)C(C)(C)O)C1CCC2(C)C3CC=C4C(CCC(O)C4(C)C)C3(C)C(O)CC12C (stereo unspecified) [Mogroside II-A] (compound dose: 10 uM) | 0.693 ± 0.08
11 | CC1=CC23C(=O)C(C=C4COC(C)(C)OC4C24OC(C)(C)OC14)C1C(CC3C)C1(C)C (stereo unspecified) [Ingenol-3,4:5,20-diacetonide] (compound dose: 10 uM) | 1.11 ± 0.045
12 | CC(=O)O[C@@H]1CC[C@@]2(C)[C@@H](CC[C@]3(C)[C@@H]2C(=O)C=C2[C@@H]4[C@@H](C)[C@H](C)CC[C@]4(C)CC[C@]23C)[C@@]1(C)C(=O)O (compound dose: 10 uM) | 1.06 ± 0.062
13 | CC1C(=O)OC2C(O)C34C5CC(C(C)(C)C)C36C(OC(=O)C6O)OC4(C(=O)O5)C12O (stereo unspecified) [Ginkgolide B] (compound dose: 10 uM) | 1.18 ± 0.033
14 | CC1=CC[C@@H](C(C)(C)O)CC1 [(-)-α-Terpineol] (compound dose: 10 uM) | 0.84 ± 0.24
15 | C=C1C(=O)O[C@@H]2[C@H]3C(C)=CC[C@@]34O[C@@]4(C)CC[C@@H]12 [Arglabin] (compound dose: 10 uM) | 0.822 ± 0.039
16 | CC1(C)CC[C@]2(C(=O)O)[C@H](O)C[C@]3(C)C(=CC[C@@H]4[C@@]5(C)CC[C@H](O[C@@H]6O[C@H](CO)[C@@H](O)[C@H](O)[C@H]6O)C(C)(C)[C@@H]5CC[C@]43C)[C@@H]2C1 [Ecliptasaponin A] (compound dose: 10 uM) | 0.88 ± 0.15

Row | Compound | kynurenine production
17 | C=C1C(=O)O[C@H]2[C@H]1CCC(C)=C1CC[C@@](C)(O)[C@@H]12 [Micheliolide] (compound dose: 10 uM) | 0.591 ± 0.11
18 | Cc1cc(O)cc(O[C@@H]2O[C@H](CO)[C@@H](O)[C@H](O)[C@H]2O)c1 [Orcinol glucoside] (compound dose: 10 uM) | 0.821 ± 0.095
19 | CC12CCC(CC1)C(C)(C)O2 [1,8-cineole] (compound dose: 10 uM) | 0.913 ± 0.074
20 | CC1(C)CC[C@]2(C(=O)O)CC[C@]3(C)C(=CC[C@@H]4[C@@]5(C)CCC(=O)C(C)(C)[C@@H]5CC[C@]43C)[C@@H]2C1 [Oleanonic acid] (compound dose: 10 uM) | 1.136 ± 0.0017
21 | CC1=CC(=O)[C@@H]2C[C@H]1C2(C)C [Verbenone] (compound dose: 10 uM) | 1.25 ± 0.13
22 | CC(=O)OCC1=CO[C@@H](OC(=O)CC(C)C)[C@H]2C1=C[C@H](OC(=O)CC(C)(C)OC(C)=O)[C@]21CO1 [Acevaltrate] (compound dose: 10 uM) | 0.171 ± 0.011
23 | CC(=O)O[C@@H](C[C@@H](C)C1=C2C[C@H](O)[C@H]3[C@@]4(C)CCC(=O)C(C)(C)[C@@H]4CC[C@]3(C)[C@@]2(C)CC1=O)[C@H]1OC1(C)C [Alisol C 23-acetate] (compound dose: 10 uM) | 0.989 ± 0.024
24 | CC1(C)CC[C@]2(C(=O)O[C@@H]3O[C@H](CO)[C@@H](O)[C@H](O)[C@H]3O)CC[C@]3(C)C(=CC[C@@H]4[C@@]5(C)CC[C@H](O[C@@H]6O[C@H](C(=O)O)[C@@H](O)[C@H](O)[C@H]6O[C@@H]6O[C@H](CO)[C@@H](O)[C@H](O)[C@H]6O)C(C)(C)[C@@H]5CC[C@]43C)[C@@H]2C1 [Ginsenoside Ro] (compound dose: 10 uM) | 1.05 ± 0.091
25 | COC(=O)C1=CO[C@@H](O[C@@H]2O[C@H](CO)[C@@H](O)[C@H](O)[C@H]2O)[C@@H]2[C@@H](C)CC(=O)[C@]12O [Hastatoside] (compound dose: 10 uM) | 0.797 ± 0.12
26 | CC(C)=CCC[C@](C)(O[C@@H]1O[C@H](CO[C@@H]2O[C@H](CO)[C@@H](O)[C@H](O)[C@H]2O)[C@@H](O)[C@H](O)[C@H]1O)[C@H]1CC[C@]2(C)[C@@H]1[C@H](O)C[C@@H]1[C@@]3(C)CC[C@H](O[C@@H]4O[C@H](CO)[C@@H](O)[C@H](O)[C@H]4O[C@@H]4O[C@H](CO)[C@@H](O)[C@H](O)[C@H]4O)C(C)(C)[C@@H]3CC[C@]12C [Ginsenoside Rb1] (compound dose: 10 uM) | 1.08 ± 0.11
27 | C[C@@H]1C(=O)O[C@H]2C[C@@]34O[C@@H]5OC(=O)[C@H](O)[C@@]56[C@H](C(C)(C)C)[C@H](O)C(OC3=O)[C@]64[C@]21O (stereo partly specified) [Ginkgolide J] (compound dose: 10 uM) | 0.875 ± 0.023
28 | O=c1c(O)c(-c2ccc(O)cc2)oc2cc(O)cc(O)c12 [Kaempferol] (compound dose: 10 uM) | 0.672 ± 0.023
29 | C/C=C(/C)C(=O)O[C@H]1[C@H](OC(C)=O)[C@]2(CO)[C@H](O)C[C@]3(C)C(=CC[C@@H]4[C@@]5(C)CC[C@H](O[C@@H]6O[C@H](C(=O)O)[C@@H](O[C@@H]7O[C@H](CO)[C@@H](O)[C@H](O)[C@H]7O)[C@H](O)[C@H]6O[C@@H]6O[C@H](CO)[C@@H](O)[C@H](O)[C@H]6O)[C@](C)(CO)[C@@H]5CC[C@]43C)[C@@H]2CC1(C)C [Escin IB] (compound dose: 10 uM) | 0.801 ± 0.012
30 | C[C@H]1O[C@@H](Oc2c(-c3cc(O)c(O)c(O)c3)oc3cc(O)cc(O)c3c2=O)[C@@H](O)[C@@H](O)[C@@H]1O [Myricitrin] (compound dose: 10 uM) | 0.694 ± 0.16
31 | C=C(C)[C@@H]1CC[C@]2(C(=O)O[C@@H]3O[C@H](CO[C@@H]4O[C@H](CO)[C@@H](O[C@@H]5O[C@@H](C)[C@H](O)[C@@H](O)[C@H]5O)[C@H](O)[C@H]4O)[C@@H](O)[C@H](O)[C@H]3O)CC[C@]3(C)[C@H](CC[C@@H]4[C@@]5(C)CC[C@H](O[C@@H]6OC[C@H](O)[C@H](O)[C@H]6O[C@@H]6O[C@@H](C)[C@H](O)[C@@H](O)[C@H]6O)[C@@](C)(CO)[C@@H]5CC[C@]43C)[C@@H]12 [Pulchinenoside C] (compound dose: 10 uM) | 1.03 ± 0.18
